This assay is described as follows: NCI Yeast Anticancer Drug Screen. Data for the mgt1 strain (AID 153). To be noted: S. cerevisiae mgt1 mutant growth inhibition, stronger effect = higher value. As for the experimental part:
Growth inhibition of yeast strains with defined genetic alterations is measured as a screen for potential anti-cancer activity. Selected strains with alterations in DNA damage repair or cell cycle control were exposed to compounds and growth inhibition was measured relative to vehicle treated controls. The strain used in this assay is mgt1

The panel holds about 79,000 compounds, 15% with a hit somewhere; the sample as a whole holds those more often. Unmarked numbers belong to inactive results. The source made the active and inactive calls. No stated cut-off is given here; in the data, active means growth inhibition above about 70%; inactive means the rest.

On to `CCCCCCCCCCCC(O)S(=O)(=O)O` (stereo not given), for which the growth inhibition (at 1.2 µM) was -3%; the growth inhibition (at 3.7 µM) was 0%; the growth inhibition (at 11.0 µM) was -2%; the growth inhibition (at 33.0 µM) was -1%; the growth inhibition (at 100.0 µM) is 70% (active).
The corresponding values for `O=C(COC(=O)c1ccccc1)c1ccc(Br)cc1` are 5%, 13%, 22%, 99% (active) and 98% (active).
As to `CCN(CC)CCNc1ccc2ncn3c4cc(OC)c(OC)c(=O)c4c(O)c1c23`, the growth inhibition (at 1.2 µM) was 1%; the growth inhibition (at 3.7 µM) was 2%; the growth inhibition (at 11.0 µM) was 3%; the growth inhibition (at 33.0 µM) is 4%; the growth inhibition (at 100.0 µM) is 7%.
The corresponding values for `Oc1ccc(SCc2ccc(NCc3ccccc3)cc2)cc1` are -4%, 7%, 22%, 47% and 87% (active).
The corresponding values for `O=[N+]([O-])c1ccc(N/N=C/Cc2ccccc2)c([N+](=O)[O-])c1` are -2%, 1%, -1%, -2% and 13%.
`COC(=O)Nc1cn2ccc(C(Cl)=C(Cl)Cl)cc2n1`: the growth inhibition is -21% (at 1.2 µM); -17% (at 3.7 µM); -29% (at 11.0 µM); -24% (at 33.0 µM); -22% (at 100.0 µM).
Regarding `c1ccc(Cc2cc(-c3ccccc3)n[nH]2)cc1`, the growth inhibition (at 1.2 µM) is -4%; the growth inhibition (at 3.7 µM) was -8%; the growth inhibition (at 11.0 µM) is -11%; the growth inhibition (at 33.0 µM) is 8%; the growth inhibition (at 100.0 µM) is 50%.
As to `COc1ccc(C(=O)C(CN(C)C)CN(C)C)cc1`, the growth inhibition by setting is: (at 1.2 µM) -26%; (at 3.7 µM) -12%; (at 11.0 µM) -8%; (at 33.0 µM) 11%; (at 100.0 µM) 77% (active).

Values taken from PubChem BioAssay (NCI).
